Measurements taken from the supplement of paper PMC11732987, “Enantioselective OTUD7B fragment discovery through chemoproteomics screening and high-throughput optimisation” (Communications Chemistry, 2025).

Assays:
Test in all cases: log2 ratio of Biotin-Ahx-Ub-VS probe labelling (fragment/DMSO); higher = less target engagement (more negative = stronger competition), active = hit call of the paper (q ≤ 0.05, log2 ratio ≤ -1)
Details in all cases: compound concentration: 200 uM; treatment time: 3 h
ALG13 = molecular target: T1, ALG13 (UniProt Q9NP73)
T1 sequence (whole entry): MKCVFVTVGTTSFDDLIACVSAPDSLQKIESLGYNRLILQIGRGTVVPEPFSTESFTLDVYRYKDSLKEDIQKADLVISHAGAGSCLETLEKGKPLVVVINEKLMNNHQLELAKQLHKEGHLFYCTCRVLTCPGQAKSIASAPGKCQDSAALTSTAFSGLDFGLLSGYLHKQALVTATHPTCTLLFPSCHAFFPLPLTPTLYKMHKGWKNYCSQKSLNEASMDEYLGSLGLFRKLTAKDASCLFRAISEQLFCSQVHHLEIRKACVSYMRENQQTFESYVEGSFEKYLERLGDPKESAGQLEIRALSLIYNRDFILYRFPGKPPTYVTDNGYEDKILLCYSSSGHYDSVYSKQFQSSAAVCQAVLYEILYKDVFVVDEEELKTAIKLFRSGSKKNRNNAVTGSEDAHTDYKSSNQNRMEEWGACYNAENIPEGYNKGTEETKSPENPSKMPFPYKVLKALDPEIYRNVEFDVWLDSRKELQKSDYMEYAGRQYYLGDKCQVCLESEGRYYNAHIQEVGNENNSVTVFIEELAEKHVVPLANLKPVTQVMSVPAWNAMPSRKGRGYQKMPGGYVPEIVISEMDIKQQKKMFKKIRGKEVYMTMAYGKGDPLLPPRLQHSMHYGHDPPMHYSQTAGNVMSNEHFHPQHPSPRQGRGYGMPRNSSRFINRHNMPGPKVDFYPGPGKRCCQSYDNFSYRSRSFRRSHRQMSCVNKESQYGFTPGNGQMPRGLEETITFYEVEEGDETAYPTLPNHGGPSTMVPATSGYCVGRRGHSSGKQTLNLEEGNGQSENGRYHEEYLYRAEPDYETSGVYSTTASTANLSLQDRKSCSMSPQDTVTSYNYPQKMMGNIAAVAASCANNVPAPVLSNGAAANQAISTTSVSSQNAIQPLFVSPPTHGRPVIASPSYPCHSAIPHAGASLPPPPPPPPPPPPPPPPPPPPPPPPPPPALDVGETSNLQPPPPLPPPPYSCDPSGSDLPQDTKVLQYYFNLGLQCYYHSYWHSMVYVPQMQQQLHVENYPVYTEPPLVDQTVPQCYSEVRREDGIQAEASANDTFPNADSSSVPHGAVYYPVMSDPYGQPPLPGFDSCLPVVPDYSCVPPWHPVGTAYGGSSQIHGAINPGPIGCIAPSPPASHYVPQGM
Procedure, shortened: (§1)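 Lysate from HEK293T cells, 495 µg per sample in Tris/CHAPS/IGEPAL buffer with protease inhibitors, was treated for 3 h in triplicate with fragment at 200 µM or vehicle. Biotin-Ahx-Ub-VS was next added at 0.5 µM final for 1 h. The labelled DUBs were enriched with NeutrAvidin, digested with LysC and trypsin, and run by diaPASEF LC-MS/MS, with values given as average log2 fragment/vehicle ratios by unpaired t-test on global-median-normalised Spectronaut quantities of proteins with ≥2 unique peptides.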

ATXN3 = ATXN3 (UniProt P54252)
ATXN3, sequence (P54252 whole entry): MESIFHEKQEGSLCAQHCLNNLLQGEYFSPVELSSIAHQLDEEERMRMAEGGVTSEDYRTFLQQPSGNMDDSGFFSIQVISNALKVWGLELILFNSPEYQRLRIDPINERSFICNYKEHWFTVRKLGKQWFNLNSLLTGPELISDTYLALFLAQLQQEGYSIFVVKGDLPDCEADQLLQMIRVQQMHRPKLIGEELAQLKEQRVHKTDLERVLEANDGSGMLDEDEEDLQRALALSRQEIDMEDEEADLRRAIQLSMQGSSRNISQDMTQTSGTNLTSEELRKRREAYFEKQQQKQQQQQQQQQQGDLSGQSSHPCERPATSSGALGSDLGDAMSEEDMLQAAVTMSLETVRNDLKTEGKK
Procedure, shortened: as §1

BAP1 = molecular target: T2, BAP1 (UniProt Q92560)
T2 sequence (whole entry): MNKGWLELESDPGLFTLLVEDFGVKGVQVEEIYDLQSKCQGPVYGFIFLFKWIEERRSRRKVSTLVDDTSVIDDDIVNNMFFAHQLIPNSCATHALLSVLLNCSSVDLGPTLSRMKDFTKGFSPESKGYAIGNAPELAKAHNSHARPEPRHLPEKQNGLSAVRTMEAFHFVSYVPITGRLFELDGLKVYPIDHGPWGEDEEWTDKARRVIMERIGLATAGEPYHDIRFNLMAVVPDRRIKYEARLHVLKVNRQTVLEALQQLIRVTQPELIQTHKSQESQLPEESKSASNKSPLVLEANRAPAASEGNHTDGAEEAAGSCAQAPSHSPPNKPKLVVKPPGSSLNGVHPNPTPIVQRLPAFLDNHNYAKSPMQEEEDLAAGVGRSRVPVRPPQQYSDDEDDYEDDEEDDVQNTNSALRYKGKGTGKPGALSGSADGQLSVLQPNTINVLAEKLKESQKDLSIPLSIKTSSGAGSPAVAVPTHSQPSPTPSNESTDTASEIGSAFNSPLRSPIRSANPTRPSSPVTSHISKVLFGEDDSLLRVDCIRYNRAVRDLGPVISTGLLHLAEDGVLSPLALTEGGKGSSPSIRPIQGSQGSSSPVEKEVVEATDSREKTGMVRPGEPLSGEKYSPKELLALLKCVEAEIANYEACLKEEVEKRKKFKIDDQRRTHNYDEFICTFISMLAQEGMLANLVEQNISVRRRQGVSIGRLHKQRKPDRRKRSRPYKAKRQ
Procedure, shortened: as §1

EIF3F = EIF3F (UniProt O00303)
EIF3F, sequence (O00303 whole entry): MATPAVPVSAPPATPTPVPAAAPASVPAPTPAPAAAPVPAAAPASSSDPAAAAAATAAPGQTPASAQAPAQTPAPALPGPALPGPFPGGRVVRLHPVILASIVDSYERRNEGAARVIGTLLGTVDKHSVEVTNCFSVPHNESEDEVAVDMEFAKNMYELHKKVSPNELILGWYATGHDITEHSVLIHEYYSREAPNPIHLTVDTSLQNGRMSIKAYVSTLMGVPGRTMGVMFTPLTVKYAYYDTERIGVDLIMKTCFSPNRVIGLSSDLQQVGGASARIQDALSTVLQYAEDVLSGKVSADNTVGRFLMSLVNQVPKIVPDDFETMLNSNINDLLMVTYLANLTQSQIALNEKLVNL
Procedure, shortened: as §1

EIF3H = EIF3H (UniProt O15372)
EIF3H, sequence (O15372 whole entry): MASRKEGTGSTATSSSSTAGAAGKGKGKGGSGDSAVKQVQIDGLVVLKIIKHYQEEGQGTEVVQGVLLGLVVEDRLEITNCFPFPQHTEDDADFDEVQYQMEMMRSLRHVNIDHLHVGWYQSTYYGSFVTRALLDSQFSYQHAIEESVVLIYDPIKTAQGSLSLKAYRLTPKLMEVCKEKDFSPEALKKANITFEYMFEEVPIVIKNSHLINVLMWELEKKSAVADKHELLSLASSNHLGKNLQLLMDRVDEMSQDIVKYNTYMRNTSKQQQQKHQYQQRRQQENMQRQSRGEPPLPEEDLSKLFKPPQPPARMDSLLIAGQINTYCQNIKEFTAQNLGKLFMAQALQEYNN
Procedure, shortened: as §1

FAM105A = molecular target: T3, FAM105A (UniProt Q9NUU6)
T3 sequence (whole entry): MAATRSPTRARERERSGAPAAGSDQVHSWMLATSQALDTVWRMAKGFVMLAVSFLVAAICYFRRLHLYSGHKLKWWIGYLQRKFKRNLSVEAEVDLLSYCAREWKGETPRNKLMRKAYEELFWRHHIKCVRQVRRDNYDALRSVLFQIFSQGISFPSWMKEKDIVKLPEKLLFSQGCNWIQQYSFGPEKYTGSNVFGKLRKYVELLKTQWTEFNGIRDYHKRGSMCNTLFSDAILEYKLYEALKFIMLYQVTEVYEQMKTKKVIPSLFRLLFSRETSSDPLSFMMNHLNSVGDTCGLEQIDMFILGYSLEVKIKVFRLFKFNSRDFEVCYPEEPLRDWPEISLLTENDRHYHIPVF
Procedure, shortened: as §1

OTUB1 = OTUB1 (UniProt Q96FW1)
OTUB1, sequence (Q96FW1 whole entry): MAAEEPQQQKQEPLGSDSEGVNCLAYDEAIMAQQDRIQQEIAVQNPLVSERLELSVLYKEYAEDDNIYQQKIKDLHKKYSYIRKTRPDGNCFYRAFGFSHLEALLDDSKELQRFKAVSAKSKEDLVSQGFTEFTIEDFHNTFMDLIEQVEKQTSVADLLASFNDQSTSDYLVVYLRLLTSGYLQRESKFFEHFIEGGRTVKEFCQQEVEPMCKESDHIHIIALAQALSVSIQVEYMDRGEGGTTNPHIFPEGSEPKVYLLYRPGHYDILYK
Procedure, shortened: as §1

OTUD4 = molecular target: T4, OTUD4 (UniProt Q01804)
T4 sequence (whole entry): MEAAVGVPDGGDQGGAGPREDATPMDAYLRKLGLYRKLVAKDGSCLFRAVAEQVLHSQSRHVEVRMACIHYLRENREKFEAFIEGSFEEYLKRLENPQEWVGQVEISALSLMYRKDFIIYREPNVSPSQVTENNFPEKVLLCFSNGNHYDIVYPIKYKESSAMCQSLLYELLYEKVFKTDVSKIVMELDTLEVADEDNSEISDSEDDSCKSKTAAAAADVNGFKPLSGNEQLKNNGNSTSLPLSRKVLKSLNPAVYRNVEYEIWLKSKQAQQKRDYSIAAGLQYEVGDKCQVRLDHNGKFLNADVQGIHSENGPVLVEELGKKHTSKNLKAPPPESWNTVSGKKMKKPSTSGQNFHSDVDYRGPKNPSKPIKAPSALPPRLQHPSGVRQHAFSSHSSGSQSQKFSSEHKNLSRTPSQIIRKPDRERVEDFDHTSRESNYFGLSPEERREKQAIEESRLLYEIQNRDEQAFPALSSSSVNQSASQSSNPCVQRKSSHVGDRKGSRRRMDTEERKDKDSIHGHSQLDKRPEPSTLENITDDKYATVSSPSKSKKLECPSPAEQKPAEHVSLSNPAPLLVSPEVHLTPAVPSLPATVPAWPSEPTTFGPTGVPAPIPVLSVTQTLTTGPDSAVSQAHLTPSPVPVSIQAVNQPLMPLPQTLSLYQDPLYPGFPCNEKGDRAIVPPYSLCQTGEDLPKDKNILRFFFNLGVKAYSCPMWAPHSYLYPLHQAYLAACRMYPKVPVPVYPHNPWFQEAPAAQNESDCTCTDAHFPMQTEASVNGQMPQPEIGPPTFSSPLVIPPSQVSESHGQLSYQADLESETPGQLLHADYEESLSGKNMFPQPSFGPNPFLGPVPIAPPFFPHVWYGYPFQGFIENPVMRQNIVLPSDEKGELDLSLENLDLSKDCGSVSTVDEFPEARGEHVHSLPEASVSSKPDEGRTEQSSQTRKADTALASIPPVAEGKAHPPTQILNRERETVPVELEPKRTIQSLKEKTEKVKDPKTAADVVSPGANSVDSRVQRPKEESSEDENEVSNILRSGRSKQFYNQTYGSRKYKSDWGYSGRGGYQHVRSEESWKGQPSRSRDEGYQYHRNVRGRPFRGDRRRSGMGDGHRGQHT
Procedure, shortened: as §1

OTUD5 = molecular target: T5, OTUD5 (UniProt Q96G74)
T5 sequence (whole entry): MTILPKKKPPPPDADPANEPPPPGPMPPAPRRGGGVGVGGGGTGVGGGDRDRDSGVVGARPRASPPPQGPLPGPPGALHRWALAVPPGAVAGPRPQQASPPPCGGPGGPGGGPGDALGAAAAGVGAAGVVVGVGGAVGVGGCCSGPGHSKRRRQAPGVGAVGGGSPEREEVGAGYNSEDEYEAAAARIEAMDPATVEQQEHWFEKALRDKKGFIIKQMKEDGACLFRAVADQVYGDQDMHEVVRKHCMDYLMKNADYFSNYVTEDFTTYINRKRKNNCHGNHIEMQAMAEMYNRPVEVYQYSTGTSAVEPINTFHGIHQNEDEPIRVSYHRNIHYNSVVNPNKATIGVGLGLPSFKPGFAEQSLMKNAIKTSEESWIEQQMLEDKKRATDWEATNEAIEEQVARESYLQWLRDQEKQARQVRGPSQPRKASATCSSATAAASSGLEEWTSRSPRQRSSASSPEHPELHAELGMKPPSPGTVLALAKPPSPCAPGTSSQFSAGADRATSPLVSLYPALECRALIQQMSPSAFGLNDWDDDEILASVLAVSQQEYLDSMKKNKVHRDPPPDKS
Procedure, shortened: as §1

Measured: log2 ratio of Biotin-Ahx-Ub-VS probe labelling

O=C(CCl)Nc1cccc(NC(=O)c2ccccc2)c1
active: BAP1 -3.32
inactive: ALG13 0.117 | ATXN3 0.278 | EIF3F -0.291 | EIF3H 0.304 | FAM105A -0.516 | OTUB1 -0.202 | OTUD4 0.39 | OTUD5 -0.0636
